The source of these data is ChEMBL document CHEMBL3433997, “St. Jude Leishmania screening dataset” (2016).

Holding throughout (type): functional
Experiment [1] deals with Solute carrier family 2, facilitated glucose transporter member 1 (Homo sapiens) (UniProt P11166). Briefly: ST_JUDE_LEISH: Cytotoxicity at 2uM final concentration against transgenic Leishmania Mexicana promastigotes LmGLUT1 that are glucose transport deficient and complemented with the human glucose transporter GLUT1. Activity is measured by DNA content using SYBR green in vitro.
Solute carrier family 2, facilitated glucose transporter member 1 (Homo sapiens), sequence (P11166 whole entry): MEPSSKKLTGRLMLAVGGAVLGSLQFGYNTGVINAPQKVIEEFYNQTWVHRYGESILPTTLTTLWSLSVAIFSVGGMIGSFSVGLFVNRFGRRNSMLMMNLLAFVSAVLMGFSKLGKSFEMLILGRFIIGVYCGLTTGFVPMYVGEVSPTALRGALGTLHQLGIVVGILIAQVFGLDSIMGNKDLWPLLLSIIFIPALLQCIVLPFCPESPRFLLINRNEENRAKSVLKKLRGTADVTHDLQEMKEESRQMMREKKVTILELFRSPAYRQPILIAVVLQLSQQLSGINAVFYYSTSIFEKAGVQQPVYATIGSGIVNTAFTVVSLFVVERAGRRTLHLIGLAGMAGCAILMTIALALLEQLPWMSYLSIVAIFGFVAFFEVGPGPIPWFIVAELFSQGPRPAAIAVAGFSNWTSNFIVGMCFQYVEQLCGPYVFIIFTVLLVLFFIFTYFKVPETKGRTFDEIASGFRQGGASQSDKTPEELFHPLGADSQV

For experiment [2], the target named is Hexose transporter 1 (Plasmodium falciparum) (UniProt O97467). Nature of the experiment: ST_JUDE_LEISH: Cytotoxicity at 2uM final concentration against transgenic Leishmania Mexicana promastigotes LmPfHT that are glucose transport deficient and complemented with the Plasmodium falciparum hexose transporter. Activity is measured by DNA content using SYBR green in vitro.

Experiment [3] addresses Glucose transporter (Leishmania mexicana) (UniProt O61059). Nature of the experiment: ST_JUDE_LEISH: Cytotoxicity at 2uM final concentration against transgenic Leishmania Mexicana promastigotes LmGT2 that are glucose transport deficient and complemented with the L. Mexicana glucose transporter 2. Activity is measured by DNA content using SYBR green in vitro.

Take `COCCNCc1cccc(-c2ccc3c(Nc4ccc(Oc5cccnc5)cc4)ccnc3c2)c1`: the inhibition in experiment [1] was 1.93%; in experiment [2], 2.56%; in experiment [3], 2.93%.

Turning to `O=[N+]([O-])c1cccc(-c2nc3cc(C4=NC5CCCCC5N4)ccc3[nH]2)c1` (stereo not drawn), the inhibition in experiment [1] amounted to 0.61%; in experiment [2], 2.08%; in experiment [3] it was 1.26%.

Take `CC(C)C(NC(=O)c1c(F)cccc1F)C(=O)Nc1ccc(Cc2nc3ccccc3s2)cc1` (stereo not drawn): the inhibition in experiment [1] was -1.47%; in experiment [2], 2.55%; in experiment [3], 1.42%.

For the compound `COc1cc(NC(=O)/C=C/c2cc3ccccc3n2C)ccc1OCCN(C(C)C)C(C)C`, the figures for the inhibition in experiment [1], in experiment [2] and in experiment [3] were 4.23%, 4.39% and 3.12%, respectively.

As to `CCC[C@@H]([C@@H](CC1CCCCC1)C(=O)N[C@H](C(=O)Nc1nccs1)C(C)(C)SCCNC(=O)OCc1ccccn1)N(O)C=O`, the values for the inhibition in experiment [1], in experiment [2] and in experiment [3] were -3.15%, -0.71% and 8.17%, respectively.

Take `CCN(CC)c1ccc(C(c2ccc(N(CC)CC)cc2)c2ccc([N+](=O)[O-])cc2)cc1`: the inhibition in experiment [1] was found to be 15.3%; in experiment [2], 10.4%; in experiment [3], 8.28%.

As for `CCC(CC)NCc1c(O)ccc2c(CNC(CC)CC)c(O)ccc12`, the figures for the inhibition in experiment [1], in experiment [2] and in experiment [3] were -1.88%, -0.71% and -1.57%, respectively.

As for `c1cc(CNCc2ccc3c(c2)OCO3)cc(-c2cccc(CNc3ccc4ncccc4c3)c2)c1`, the inhibition in experiment [1] was 0.81%; in experiment [2], 1.4%; in experiment [3], -0.38%.

As for `O=C(/C=C/c1cccc(Cl)c1)NCCCCCN1CCC(c2c[nH]c3ccccc23)CC1`, the values for the inhibition in experiment [1], in experiment [2] and in experiment [3] were 3.67%, 6.67% and 0.06%, respectively.

On to `Cc1ccc2[nH]c3c(NCCN(C)C)ncnc3c2c1`, for which the inhibition in experiment [1] was 0.53%; in experiment [2], 1.24%; in experiment [3], -0.07%.

As to `CCc1c[nH]c2c(N3CCCC3=O)cc(C(=O)N[C@@H](Cc3ccccc3)[C@H](O)CNC(C)(C)c3cccc(C(F)(F)F)c3)cc12`, the figures for the inhibition in experiment [1], in experiment [2] and in experiment [3] were -1.29%, -2.43% and -0.27%, respectively.
